Screening results from PubChem.
Only some compounds are listed: those with a hit (about 3.2% of all), similar ones and a draw of the others.
GLP-1R agonist: GLP-1 receptor (human) agonism; actives 0.007% (n = 380,000); P43220; Potency, µM (series often up to 45.6 µM), for inactives: top-dose activation, usual class: activators; AID 624172; HEK293 GLP-1R CRE-luciferase, luminescence, 4-6 h; cells express a hypersensitive GLP-1R form; also: % of control where 0% means no effect
Target sequence (P43220 whole entry, looked up): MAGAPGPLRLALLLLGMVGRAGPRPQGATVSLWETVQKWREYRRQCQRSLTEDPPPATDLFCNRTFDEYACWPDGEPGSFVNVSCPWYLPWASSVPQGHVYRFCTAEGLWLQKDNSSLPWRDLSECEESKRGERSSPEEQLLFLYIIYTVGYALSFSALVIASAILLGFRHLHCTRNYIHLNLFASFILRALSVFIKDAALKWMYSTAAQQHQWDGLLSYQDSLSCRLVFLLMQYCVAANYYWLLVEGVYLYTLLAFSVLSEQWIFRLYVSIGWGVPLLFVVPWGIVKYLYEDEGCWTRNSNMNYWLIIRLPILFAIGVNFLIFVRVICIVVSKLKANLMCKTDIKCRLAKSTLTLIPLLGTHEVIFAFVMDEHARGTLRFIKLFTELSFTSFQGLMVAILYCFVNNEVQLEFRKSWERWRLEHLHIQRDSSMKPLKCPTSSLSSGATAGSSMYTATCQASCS
HEK293 tox: cytotoxic in the GLP-1 receptor inverse agonist counter-screen. HEK293 cAMP-luciferase reporter cells, luminescence, 24 h. Potency, µM (top dose mostly 38.3 µM), for inactives: top-dose activity change, negative = inhibition, hits mostly inhibitors. actives 0.13% (n = 410,000). AID 624418;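 also: loss of luciferase light is scored as toxicity; % is scaled to controls: 0 for no effect and ±100 for the full control effect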
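Quantitative HTS format, 1536 wells, 200 cells/uL seeded. Compounds: 23 nL, 24 h, 37 °C. Detection: luciferase reagent, luminescence at 12 min RT; decreased signal taken as cytotoxic.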
ClpP mod: qHTS Assay for Activators of ClpP | ATP-dependent Clp protease proteolytic subunit (Bacillus subtilis (strain 168)), P80244 | purified B. subtilis ClpP, FRET peptide cleavage, 20 min | Potency, µM (highest dose often 57.5 µM), for inactives: top-dose activity change, negative = active | actives 1.9% (n = 340,000) | AID 651965, 2013; active = well fitted falling curve with a large enough effect; inconclusive = small, poorly fitted or top-dose-only effect; inactive = no such curve, though single readings can be large or run the other way; also: the source files actives as falling curves though it sought activators and does not explain the sign; nearly all actives have a fitted effect of over 65% in size
Target sequence (P80244 whole entry, looked up): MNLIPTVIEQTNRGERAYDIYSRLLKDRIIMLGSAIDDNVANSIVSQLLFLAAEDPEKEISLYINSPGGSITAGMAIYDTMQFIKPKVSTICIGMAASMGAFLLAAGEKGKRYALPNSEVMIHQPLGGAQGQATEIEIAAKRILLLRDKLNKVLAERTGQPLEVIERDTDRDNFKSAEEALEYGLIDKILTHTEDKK
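Purified B. subtilis ClpP, 10 microg/mL final in Tris/HCl pH8 with KCl, BSA, glycerol and Tween-20, cleaved an Abz/nitrotyrosine-quenched decapeptide. Fluorescence (ex 320, em 430) was read at 0 and 20 min at room temperature. Delta was normalized to 5.8 microM ADEP and DMSO/no-enzyme controls.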
GLP-1R inv ag: GLP-1 receptor (human) inverse agonism | Potency, µM (highest dose often 38.3 µM), for the others: at the top dose activity change, negative = inhibition, most hits filed as inhibitors | P43220 | HEK293 GLP-1R CRE-luciferase, luminescence, 24 h; GLP-1R form is constitutively active | actives 1.6% (n = 410,000); also: % is scaled to controls: 0 for no effect and ±100 for the full control effect; nearly all actives have a fitted effect of over 55% in size
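Inverse agonism was detected as reduced cAMP-driven luciferase luminescence after 24 h compound treatment. The cells were HEK293 clones expressing constitutively active human GLP-1R with the reporter. Reporter-only and GPR119 cell lines served as counterscreen controls.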
Numbers without * were called inactive; u = inconclusive; x = no result given; ! = a repeat was not active. Unless noted, calls follow the shape of the dose curve; as a rule, active = well fitted curve in the direction sought with a large enough effect; inconclusive = small, poorly fitted or top-dose-only effect, or another doubt; inactive = no such curve, though single readings can be large; an effect the other way counts as inactive or inconclusive. Potency is read from the fitted curve at half-maximal effect.

SMILES	GLP-1R agonist	HEK293 tox	ClpP mod	GLP-1R inv ag
CCCNC(=O)Cc1c(O)c2ccccc2[nH]c1=O	-1%	-5%	u	9%
Cc1ccc2nc(SC(C)C(=O)NC3CCCc4ccccc43)[nH]c2c1 (centres undefined)	1%	-20%	25µM*	u
NS(=O)(=O)c1cccnc1Nc1c(Cl)cccc1Cl	10%	14%	28µM*	1%
CC(O)C(NS(=O)(=O)c1ccc(Cl)cc1)C(=O)OCC(=O)c1c[nH]c2ccccc12 (centres undefined)	8%	-14%	x	5.6µM*
COc1ccccc1NC(=O)Cn1c(=O)n(CCC(=O)NCC2CCCO2)c(=O)c2cc(OC)c(OC)cc21 (centres undefined)	x	8%	-17%	7%
Cc1ccc(C)c(N(CC(=O)Nc2ccccc2C(=O)NCc2ccco2)S(=O)(=O)c2ccccc2)c1	-11%	8%	35µM*	u
CCn1ncc(Br)c1C(=O)N(C)C12CC3CC(CC(C3)C1)C2	-9%	-6%	0%	u
Cc1cc2ccccc2c[n+]1C1CCCCC1	x	x	4%	x
CC(=O)Nc1ccc(-c2ccnc3c2CC(C(=O)NCc2cccc(Cl)c2)O3)cc1 (centres undefined)	u	u	4%	3.5µM*
Cc1ccccc1-c1nnc(SCCOc2ccc3c(C)cc(=O)oc3c2)o1	4%	1%	25µM*	3%
COc1ccc2c(c1)OC[C@H]1[C@H]2N2C(=O)CN(Cc3ccc(Cl)cc3)C(=O)[C@@]2(C)[C@H]1c1ccccc1	-1%	12%	2%	11µM*
CCOc1ccc(C2C=C(c3cccc(OC)c3)Nc3nnnn32)cc1 (centres undefined)	13%	42%	-11%	15%
O=C(c1ccc(Cl)cc1)c1cc([N+](=O)[O-])ccc1N1CCOCC1	26%	u	x	u
COc1ccc(-n2ccnc(NCc3cccs3)c2=O)cc1OC	x	0%	-3%	6%
O=C(CSc1nc2c([nH]c3ccccc32)c(=O)n1-c1ccc(F)cc1)NCC1CCCO1 (centres undefined)	x	2%	22µM*	8%
Cc1noc(C)c1COC(=O)CCN1c2ccccc2Sc2ccccc21	16%	16%	-9%	4.5µM*
c1ccc(Cc2nnc(SCc3nc(-c4cccs4)no3)n2-c2ccccc2)cc1	x	-2%	-13%	u
O=C(COc1ccc([N+](=O)[O-])cc1)N(Cc1ccccc1)Cc1ccccc1	29%	2%	32µM*	u
Cc1ccc(S(=O)(=O)N2CCc3cc(C(=O)Nc4ccc(C)c(C)c4)ccc32)cc1	x	-2%	-20%	-22%
CCOC(=O)c1c2c(n(-c3ccc(OC)cc3)c1C)C(=O)C(=O)c1ccccc1-2	-5%	3.2µM*	-1%	u
CCCCc1oc2ccc(NS(C)(=O)=O)cc2c1C(=O)c1ccc(OCCCN(CCCC)CCCC)cc1	-1%	x	x	x
Cc1ccc(C)c(N2CCN(C(=O)C3CCN(c4nc5ccc(C)cc5[nH]4)CC3)CC2)c1	x	-15%	-2%	u
CC(=O)c1cc(CC=C(C)C)c(O)cc1O	0%	22%	2%	-30%
CCOC(=O)C1=C(C)NC2=C(C(=O)CCC2)C1c1cccs1 (centres undefined)	14%	-8%	u	1%
COc1ccc(OCC(O)CN2CCN(c3ccccc3)CC2)cc1 (centres undefined)	-5%	5%	0%	-29%
SMILES	GLP-1R agonist	HEK293 tox	ClpP mod	GLP-1R inv ag
COc1cccc(-c2csc(N3CCN(C(=O)NC45CC6CC(CC(C6)C4)C5)CC3)n2)c1	-10%	1%	-3%	5µM*
Cn1c(C(=O)NCC2CCCO2)cc2c(=O)[nH]c3ccccc3c21 (centres undefined)	19%	-5%	22µM*	0%
COc1ccc(S(=O)(=O)N2CCCCCC2)cc1NC(=O)Cc1cccc(C(F)(F)F)c1	8%	5%	2%	10µM*
COc1ccc(-c2ccc([C@H]3[C@H]4C=CC[C@@H](C)[C@@H]4C(=O)N3Cc3ccccc3)c(F)c2)cc1C	3%	4%	25µM*	4.5µM*
O=C(NCCNC(=O)Nc1ccc(Cl)cc1)Nc1ccc(Cl)cc1	-5%	-8%	-6%	1%
CCCn1c(/C=C/c2ccccc2)nc2ccccc21	2%	-3%	13µM*!	u
CC1CCCN(c2nc(-c3ccccc3O)nc3ccccc23)C1 (centres undefined)	-2%	-4%	0%	4%
Cc1ccc2nnc(Cl)n2n1	-3%	1%	u	21%
O=C(c1[nH]c2ccccc2c1Sc1ccc(Cl)cc1)N1CCCCC1	x	-1%	0%	10µM*
Cc1csc2nc(COc3ccc(NC(=O)c4ccccc4F)cc3)cc(=O)n12	x	-4%	-9%	4%
CC(=O)c1cccc(NS(=O)(=O)c2c(C)nc3sc(C)cn3c2=O)c1	x	-13%	-1%	2%
OC(CNCCNc1ncccc1C(F)(F)F)Cn1ccc2ccccc21 (centres undefined)	22%	-5%	-1%	10µM*
CCCCn1c(N)c(N(CC(C)C)C(=O)CSCc2c(C)noc2C)c(=O)[nH]c1=O	0%	2%	28µM*	20%
CCCCCCn1c(=O)c(Cc2ccccc2)c(O)c2ccccc21	6%	-8%	x	-26%
S=C1SCN(Cc2cccs2)CN1Cc1cccs1	10%	u	0%	u
CCCC[C@H](CC(=O)c1ccccc1)[C@@H](OC(C)=O)C(=O)Oc1c(C(C)C)cccc1C(C)C	-3%	-25%	0%	3.5µM*
Cc1cc(Cl)cc(Cl)c1OCCOc1cccc2cccnc12	1%	-24%	-24%	8.9µM*
COc1cccc(-n2cc(CN(C)Cc3nc(Cc4cccc(F)c4)no3)cn2)c1	0%	-6%	-3%	10µM*
CCc1c(C)c2cc3c(c(C)c2oc1=O)OCN(CCc1ccccc1F)C3	x	207%	5%	-2%
COCCCNC(=O)c1cn(CC(C)C)c(=O)c2c1c1ccccc1n2C	0%	-10%	32µM*	-12%
Cc1nn(Cc2ccccc2)c(C)c1CNC(=O)CN=C1NS(=O)(=O)c2ccccc21	-4%	-1%	22µM*	13%
COc1ccccc1-c1nc(C#N)c(N2CCN(c3ccccc3)CC2)o1	11%	-1%	28µM*	u
Cc1nc(N/N=C/c2ccccn2)sc1C	-14%	3.5µM*	-4%	2.2µM*
O=C(CCc1ccccc1)NNC(=O)c1cc(Cl)ccc1O	0%	-12%	x	-29%
CCOc1ccc(CCNC(=O)Cc2ccc(NC(=O)N3CCSc4ncccc43)cc2)cc1	x	0%	-13%	-7%
CCOCCCNC(=O)c1c[nH]c2ccc(S(=O)(=O)Nc3cccc(Cl)c3C)cc2c1=O	x	29%	u	-9%
COc1ccc(CN(C(=O)Nc2ccccc2)c2ccccn2)cc1OC	x	-10%	0%	8%
CN(c1ncc(C(F)(F)F)cc1Cl)N1C(=O)c2cccc(N)c2C1=O	7%	45%	x	3.2µM*
CCOc1ccc(-c2nc(C#N)c(NC3CC3)o2)cc1	-5%	-3%	7.1µM*	0%
O=S(=O)(c1ccccc1)n1nc(-c2ccc(Cl)cc2)nc1NCc1ccc(F)cc1	4%	2%	-2%	19%
